The whole screen tested about 5,500 compounds, of which about 2,000 (36%) were called active. Roughly 18% stayed inconclusive and do not appear here. Rule as the data show it: active = normalized growth mostly below about 0.91 (no sharp cut-off); inconclusive = no clear call, values can overlap the other calls; inactive = mostly above about 0.92. The list shows a part of the results.
Assay: chemical genetic growth profiling, strain panel (AID 1159580);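 also: tested at 20 µM; growth read once vehicle control cultures reached saturation at 30 °C; 1 = growth at the plate median or of vehicle wells; lower values mean less growth of the strain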
Conditions: growth OD

Measured: normalized growth

C[C@]12CCC3c4ccc(OS(=O)(=O)O)cc4CCC3C1CC[C@H]2O (stereo not given in full)
inactive: S. cerevisiae deletion strains, locus YJR043C, strain POL32, hits give low values 1 | S. cerevisiae deletion strains, locus YJR066W, strain TOR1, hits give low values 0.983 | S. cerevisiae deletion strains, locus YKL009W, strain mrt4, hits give low values 0.99 | S. cerevisiae deletion strains, locus YKL068W, hits give low values 0.995 | S. cerevisiae deletion strains, locus YKL085W, strain MDH1 (second series), hits give low values 0.987 | S. cerevisiae deletion strains, locus YKL085W, strain MDH1, hits give low values 0.987 | S. cerevisiae deletion strains, locus YKL160W, strain elf1, hits give low values 0.923 | S. cerevisiae deletion strains, locus YKL190W, strain CNB1, hits give low values 1 | S. cerevisiae deletion strains, locus YKR001C, strain vps1, hits give low values 0.994 | S. cerevisiae deletion strains, locus YKR026C, strain gcn3, hits give low values 0.988 | S. cerevisiae deletion strains, locus YKR091W, strain srl3, hits give low values 0.97 | S. cerevisiae deletion strains, locus YLL001W, strain dnm1, hits give low values 0.994 | S. cerevisiae deletion strains, locus YLL026W, hits give low values 0.967 | S. cerevisiae deletion strains, locus YLL041C, strain sdh2, hits give low values 0.978 | S. cerevisiae deletion strains, locus YLR027C, strain aat2, hits give low values 0.997 | S. cerevisiae deletion strains, locus YLR039C, strain RIC1, hits give low values 0.977 | S. cerevisiae deletion strains, locus YLR058C, strain SHM2, hits give low values 0.99 | S. cerevisiae deletion strains, locus YLR102C, strain apc9, hits give low values 0.99 | S. cerevisiae deletion strains, locus YLR113W, strain HOG1, hits give low values 0.963 | S. cerevisiae deletion strains, locus YLR221C, strain rsa3, hits give low values 1.02 | S. cerevisiae deletion strains, locus YLR258W, strain gsy2, hits give low values 0.965 | S. cerevisiae deletion strains, locus YLR262C, strain YPT6 (second series), hits give low values 0.977 | S. cerevisiae deletion strains, locus YLR262C, strain YPT6, hits give low values 0.945 | S. cerevisiae deletion strains, locus YLR268W, strain sec22, hits give low values 0.973 | S. cerevisiae deletion strains, locus YLR320W, strain mms22, hits give low values 1.02 | S. cerevisiae deletion strains, locus YLR330W, strain CHS5, hits give low values 0.987 | S. cerevisiae deletion strains, locus YLR342W, strain FKS1 (second series), hits give low values 0.988 | S. cerevisiae deletion strains, locus YLR342W, strain FKS1, hits give low values 0.987 | S. cerevisiae deletion strains, locus YLR357W, strain rsc2, hits give low values 0.955 | S. cerevisiae deletion strains, locus YLR370C, strain arc18, hits give low values 0.976 | S. cerevisiae deletion strains, locus YLR371W, strain rom2, hits give low values 0.986 | S. cerevisiae deletion strains, locus YLR384C, strain iki3, hits give low values 0.959 | S. cerevisiae deletion strains, locus YLR418C, strain cdc73, hits give low values 0.973 | S. cerevisiae deletion strains, locus YML016C, strain PPZ1, hits give low values 0.993 | S. cerevisiae deletion strains, locus YML032C, strain rad52, hits give low values 0.989 | S. cerevisiae deletion strains, locus YML120C, strain ndi1, hits give low values 0.995 | S. cerevisiae deletion strains, locus YML124C, strain tub3, hits give low values 0.988 | S. cerevisiae deletion strains, locus YMR058W, strain fet3, hits give low values 0.979 | S. cerevisiae deletion strains, locus YMR078C, strain ctf18, hits give low values 0.982 | S. cerevisiae deletion strains, locus YMR125W, strain sto1, hits give low values 0.994 | S. cerevisiae deletion strains, locus YMR129W, hits give low values 0.961 | S. cerevisiae deletion strains, locus YMR205C, strain PFK2, hits give low values 1.01 | S. cerevisiae deletion strains, locus YMR223W, strain ubp8, hits give low values 0.985 | S. cerevisiae deletion strains, locus YMR231W, strain pep5, hits give low values 0.991 | S. cerevisiae deletion strains, locus YMR263W, strain SAP30, hits give low values 1 | S. cerevisiae deletion strains, locus YMR307W, strain GAS1, hits give low values 0.928 | S. cerevisiae deletion strains, locus YNL067W, strain RPL9B, hits give low values 1.02 | S. cerevisiae deletion strains, locus YNL071W, strain lat1, hits give low values 0.988 | S. cerevisiae deletion strains, locus YNL128W, strain TEP1, hits give low values 0.982 | S. cerevisiae deletion strains, locus YNL153C, strain GIM3, hits give low values 1.03 | S. cerevisiae deletion strains, locus YNL183C, strain NPR1, hits give low values 0.913 | S. cerevisiae deletion strains, locus YNL209W, strain ssb2, hits give low values 0.979 | S. cerevisiae deletion strains, locus YNL233W, strain BNI4, hits give low values 0.998 | S. cerevisiae deletion strains, locus YNL248C, strain rpa49, hits give low values 0.914 | S. cerevisiae deletion strains, locus YNL250W, strain rad50, hits give low values 0.995 | S. cerevisiae deletion strains, locus YNL271C, strain bni1, hits give low values 0.989 | S. cerevisiae deletion strains, locus YNL298W, strain CLA4, hits give low values 0.984 | S. cerevisiae deletion strains, locus YNL307C, strain MCK1, hits give low values 0.98 | S. cerevisiae deletion strains, locus YNL322C, strain KRE1 (second series), hits give low values 0.952 | S. cerevisiae deletion strains, locus YNR049C, strain mso1, hits give low values 0.953 | S. cerevisiae deletion strains, locus YNR052C, strain pop2, hits give low values 0.982 | S. cerevisiae deletion strains, locus YOL006C, strain TOP1, hits give low values 1.05 | S. cerevisiae deletion strains, locus YOL012C, strain htz1 1.45 | S. cerevisiae deletion strains, locus YOL147C, strain pex11, hits give low values 0.984 | S. cerevisiae deletion strains, locus YOR001W, strain rrp6, hits give low values 1.01 | S. cerevisiae deletion strains, locus YOR061W, strain CKA2, hits give low values 0.986 | S. cerevisiae deletion strains, locus YOR069W, strain VPS5, hits give low values 0.988 | S. cerevisiae deletion strains, locus YOR070C, strain gyp1, hits give low values 0.991 | S. cerevisiae deletion strains, locus YOR080W, strain dia2, hits give low values 0.96 | S. cerevisiae deletion strains, locus YOR083W, strain WHI5, hits give low values 0.901 | S. cerevisiae deletion strains, locus YOR106W, strain vam3, hits give low values 0.95 | S. cerevisiae deletion strains, locus YOR136W, strain idh2, hits give low values 0.988 | S. cerevisiae deletion strains, locus YOR144C, strain elg1, hits give low values 0.987 | S. cerevisiae deletion strains, locus YOR184W, strain ser1, hits give low values 0.995 | S. cerevisiae deletion strains, locus YOR231W, strain MKK1, hits give low values 0.965 | S. cerevisiae deletion strains, locus YOR265W, strain rbl2, hits give low values 0.978 | S. cerevisiae deletion strains, locus YOR270C, strain vph1, hits give low values 0.97 | S. cerevisiae deletion strains, locus YOR290C, strain snf2, hits give low values 0.951 | S. cerevisiae deletion strains, locus YOR316C, strain cot1, hits give low values 0.989 | S. cerevisiae deletion strains, locus YPL051W, strain arl3, hits give low values 0.973 | S. cerevisiae deletion strains, locus YPL078C, strain atp4, hits give low values 0.97 | S. cerevisiae deletion strains, locus YPL106C, strain sse1, hits give low values 0.955 | S. cerevisiae deletion strains, locus YPL240C, strain hsp82, hits give low values 0.984 | S. cerevisiae deletion strains, locus YPL256C, strain CLN2, hits give low values 0.981 | S. cerevisiae deletion strains, locus YPR119W, strain clb2, hits give low values 0.988 | S. cerevisiae deletion strains, locus YPR141C, strain kar3, hits give low values 0.984 | S. cerevisiae deletion strains, locus YPR163C, strain tif3, hits give low values 0.984 | S. cerevisiae deletion strains, locus YPR167C, strain met16, hits give low values 0.988 | S. cerevisiae deletion strains, strain wtn01, hits give low values 0.975 | S. cerevisiae strains, strain wild type, hits give low values 0.999
